Laboratory results reported in PubChem BioAssay AID485364 (National Center for Advancing Translational Sciences (NCATS), 2010).
“And” between values parts separate entries of the source, which are not always exact repeats. Identical values can stand only once. Out of some 360,000 compounds screened, about 11,000 (3.1%) were called active. Not shown: some 4% with an inconclusive outcome. The sample as a whole holds a higher share of actives than the screen did. Values without a mark were called inactive. The call rests on the fitted dose curve; in most records, active means well fitted inhibition curve with a large enough effect; inconclusive means small, poorly fitted or top-dose-only effect; inactive means no such curve, though single readings can be large or run the other way.

What follows are molecules tested against Schistosoma mansoni thioredoxin glutathione reductase (TGR) (UniProt Q962Y6) (assay: qHTS Assay for the Inhibitors of Schistosoma Mansoni Peroxiredoxins). Conditions: purified TGR, DTNB reduction, TNB absorbance 405 nm; series mostly up to 114 µM; activity change, negative = inhibition: at the top concentration.
Summary of the method: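 Kinetic colorimetric format: TGR-catalysed, NADPH-driven DTNB reduction monitored via TNB absorbance. Enzyme dispensed at 20 nM; compound exposure 15 min at room temperature before reaction start.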
Further: nearly all actives have a fitted effect of over 60% in size.
On the % scale 0 is the no-effect control and ±100 the full control effect; potency means the concentration at half of the fitted maximal effect.

Row | Structure (SMILES) | activity change, negative = inhibition | Potency
1 | COc1cc(C2C3C(=O)N(c4ccccc4)C(=O)C3ON2c2ccccc2)ccc1O (centres undefined) | -32.2% | –
2 | CCN(CC(=O)Nc1ccc(C)c(S(=O)(=O)N(C)C)c1)Cc1ccccc1 | -15.6% | –
3 | CCOC(=O)C(=CNNc1ccsc1C(=O)OC)C(=O)OCC | – | 20 µM (active)
4 | CN(C)C(CNC(=O)c1ccc(S(=O)(=O)NCc2ccco2)cc1)c1ccccc1 (centres undefined) | -27% | –
5 | O=C(Cc1ccc(S(=O)(=O)N2CCCC2)s1)NC1CCCCCC1 | -0.278% | –
6 | COc1ccccc1-c1nnc(SCC(N)=O)o1 | -4.37% | –
7 | CCCCN(CC(=O)Nc1cccc(S(=O)(=O)N2CCCC2)c1)Cc1nc2ccccc2c(=O)[nH]1 | – | 22.4 µM (active)
8 | O=S(=O)(NCCc1nnc2ccc(SCc3ccc(Cl)cc3Cl)nn12)c1ccccc1 | 6.82% | –
9 | CCc1cc(C(c2ccccc2OC)N2CCOCC2)c(NC(=O)c2ccccc2)s1 (centres undefined) | – | 20 µM (active)
10 | COc1cccc(S(=O)(=O)NCc2ccc(C(=O)NCc3ccccn3)cc2)c1 | -21.9% | –
11 | O=C(NN1C(=O)C2C3C=CC(C4CC34)C2C1=O)c1ccc(Cl)cc1 (centres undefined) | 19.2% | –
12 | CC(C)c1ccc(S(=O)(=O)N2CCN(C(C)C(=O)NC3CCCC3)CC2)cc1 (centres undefined) | -0.603% | –
13 | CC1C(=O)Nc2ccc(S(=O)(=O)N3CCN(c4ccccc4F)CC3)cc2NC1=O (centres undefined) | 0.0144% | –
14 | COC(=O)c1c(C)[nH]c(C(=O)/C=C/c2ccc(Cl)cc2)c1C | -5.56% | –
15 | CCCCc1ccc(NC(=S)NCCCN2CCOCC2)cc1 | – | 50.1 µM (active)
16 | O=C(NC1CCCCCC1)c1cccnc1Sc1ccc(Cl)cc1 | -3.38% | –
17 | O=C(CSc1nnc(-c2cccs2)n1Cc1ccco1)c1ccc2c(c1)OCO2 | -30.2% | –
18 | O=C(Nc1ccc(C(=O)O)cc1)/C(=C\c1ccccc1)NC(=O)c1ccc(Br)cc1 | 0.921% | –
19 | O=C(NCc1ccco1)C1CCCN(S(=O)(=O)c2cnc[nH]2)C1 (centres undefined) | 0% | –
20 | CNC(=S)N/N=C/c1ccc(N2CCOCC2)s1 | – | 28.2 µM (active)
21 | O=C(CC1C(=O)NCCN1Cc1ccc(-c2ccccc2)cc1)NCC1CCOCC1 (centres undefined) | -27.6% | –
22 | CCC(=O)N1CCc2cc(S(=O)(=O)NC(C(=O)Nc3ccc(C(C)=O)cc3)C(C)C)ccc21 (centres undefined) | -2.24% | –
23 | Cc1cc(=O)[nH]c(N/N=C/c2c(C)nn(-c3ccccc3Cl)c2Cl)n1 | -10.1% | –
24 | Cc1c(NC(=O)Nc2cccc([N+](=O)[O-])c2)c(=O)n(-c2ccccc2)n1C | -26.1% | –
25 | COc1cc(NC(=O)c2noc3c2CSc2ccccc2-3)cc(OC)c1OC | – | 0.794 µM (active)

Row | Structure (SMILES) | activity change, negative = inhibition | Potency
26 | COc1ccccc1N1CCN(C(=O)C2CCN(S(=O)(=O)c3c(C)noc3/C=C/c3ccc(C)cc3)CC2)CC1 | -4.21% | –
27 | COc1ccc(-c2cn3c(n2)sc2cc(C(=O)Nc4ccccc4F)ccc23)cc1 | -4.9% | –
28 | CC1(C)CC(=O)C(N=Nc2ccc(S(=O)(=O)N3CCCCCC3)cc2)=C(O)C1 | -12% | –
29 | Cc1ccc(S(=O)(=O)N2CCN(S(=O)(=O)N3CCOCC3)CC2)cc1 | 0.025% | –
30 | COc1ccc(S(=O)(=O)NCc2cccn2Cc2cccc(C)c2)cc1Cl | -25% | –
31 | O=C(O)c1ccc(NC(=O)c2ccc(COc3ccc(Cl)cc3)o2)cc1 | -20% | –
32 | Cc1ccc(S(=O)(=O)c2nc(-c3cccs3)oc2N2CCCCC2)cc1 | -26.4% | –
33 | COc1ccc(/C=C(/NC(=O)c2ccccc2)C(=O)Nc2cccc(C(=O)O)c2)cc1 | -14.6% | –
34 | Cc1ccc2c(=O)c(C(=O)c3ccc(Cl)cc3)cn(CC(=O)NC3CCCCC3)c2n1 | 4.61% | –
35 | COc1ccc(-c2cc(C(=O)N(C)CC(=O)Nc3ccccc3Cl)c3ccccc3n2)cc1OC | 3.05% | –
36 | c1ccc(-n2nnnc2N2CCOCC2)cc1 | -1.12% | –
37 | Cc1ccc(NC(=O)CSc2nnc3[nH]c(=O)cc(C)n23)cc1Cl | 8.4% | –
38 | Cc1cc2c(cc1C)C(c1cccc(OC(C)C)c1)CC(=O)N2 (centres undefined) | 8.08% | –
39 | O=C(Cn1c[n+](CC(=O)c2ccc([N+](=O)[O-])cc2)cn1)c1ccc([N+](=O)[O-])cc1 | – | 10 µM (active) and 44.7 µM (active)
40 | CCCN(CCC)CCNC(=O)Cn1cnc2sc(C)c(S(=O)(=O)N3CCC(C)CC3)c2c1=O | -0.546% | –
41 | COc1cccc(-c2nnc3n(CCc4ccccc4)c(=O)c4ccccc4n23)c1O | -7.84% | –
42 | COc1cc2c(cc1OC)CC1(CCCCC1)N=C2 | 2.45% | –
43 | CCOc1ccc(NC(=O)c2cnn(-c3ccccc3)c2-n2cccc2)cc1 | -1.01% | –
44 | O=C(CSc1nnc(-c2ccc(NS(=O)(=O)c3ccccc3)cc2)o1)NCC1CCCO1 (centres undefined) | 1.62% | –
45 | CCOc1ccc(CCNC(=O)CN(c2ccc(C)cc2)S(=O)(=O)N(C)C)cc1OCC | 5.27% | –
46 | CCc1ccc(CN(C)Cc2nc(Cc3ccccc3)no2)nc1 | -21.7% | –
47 | NC(=O)CSc1nc2c(oc3ccccc32)c(=O)n1Cc1ccccc1 | 5.1% | –
48 | COc1ccc(Br)cc1C1CC(=O)Nc2c1c(C)nn2-c1nc(C)cc(C)n1 (centres undefined) | -0.653% | –
49 | COc1ccccc1CNC(=O)CCCN1C(=O)NC2(CCCC2)C1=O | -11.2% | –
50 | O=C(OCCN1C(=O)c2ccccc2C1=O)Oc1ccccc1 | 0.761% | –

Row | Structure (SMILES) | activity change, negative = inhibition | Potency
51 | CN(Cc1ccccc1)c1ncnc2onc(-c3ccc(F)cc3)c12 | 1.52% | –
52 | N=C1C(c2nc3ccccc3s2)=C(O)CN1NC(=O)c1ccc([N+](=O)[O-])cc1 | – | 12.6 µM (active)
53 | O=C(CSc1nnc(-c2cccnc2)n1CCc1ccccc1)NCc1ccccc1 | -0.337% | –
54 | COc1cccc(N(CC(=O)N2CCc3ccccc3C2)S(C)(=O)=O)c1 | -6.18% | –
55 | CCOc1ccccc1NC(=O)Cn1c2ncccc2c(=O)n1-c1ccc(C)c(C)c1 | 11.2% | –
56 | O=C(CC1C(=O)N(c2ccccc2)C(=O)N1CCc1cccs1)Nc1ccc(F)cc1 (centres undefined) | -4.99% | –
57 | CCN(CC(=O)Nc1cccc(S(=O)(=O)N2CCCCC2)c1)Cc1ccccc1 | 8.89% | –
58 | CC(=O)c1cc(-c2ccccc2)[nH]c1N1CCCC1 | – | 50.1 µM (active)
59 | CCOC(=O)C(=Cc1ccccc1OC)C(=O)OCC | – | 28.2 µM (active)
60 | N#CC1=C(N)C(C#N)(C#N)[C@H](c2ccsc2)[C@H]2COCC=C12 | – | 12.6 µM (active)
61 | CCc1ccc(NC(=O)NC(C)c2ccc3c(c2)OCO3)cc1 (centres undefined) | -3.56% | –
62 | COC(=O)C1=NN(c2ccccc2)C2C(=O)N(c3ccccc3OC)C(=O)C12 (centres undefined) | 2.8% | –
63 | COc1ccc(N2CCN(Cc3nc4c(c(=O)[nH]c(=O)n4C)n3Cc3ccc(Cl)cc3)CC2)cc1 | -14.2% | –
64 | CCOc1ccc(S(=O)(=O)c2cn(Cc3ccccc3)c3ccc(OCC)cc3c2=O)cc1 | 2.33% | –
65 | COc1ccccc1OCC(=O)OCc1cc(-c2ccco2)on1 | – | 56.2 µM (active)
66 | CC1CCCN(S(=O)(=O)c2ccc(-c3ccc(=O)[nH]n3)o2)C1 (centres undefined) | – | 28.2 µM (active)
67 | Cc1c(NC(=S)NCc2ccc(F)cc2)cccc1[N+](=O)[O-] | -22.1% | –
68 | COc1ccc(NC(=O)c2ccc3oc(=O)c(S(=O)(=O)c4ccc(F)cc4)cc3c2)c(OC)c1 | 10.2% | –
69 | COc1ccccc1CNC(=O)C(=O)NCC(c1ccco1)S(=O)(=O)c1ccc(F)cc1 (centres undefined) | – | 10 µM (active)
70 | CCc1nn(CC(=O)Nc2cc(C)cc(C)c2)c(=O)c2cc3sccc3n12 | -2.35% | –
71 | CCn1cc(C(=O)OCC(=O)Nc2cc(C)cc(C)c2)c(=O)c2ccc(C)nc21 | 6.93% | –
72 | COC(=O)c1ccccc1NC(=O)c1ccc2c(=O)n3c(nc2c1)CCCCC3 | 5.75% | –
73 | Cc1ccc(Cl)cc1NC(=O)CCC(=O)N1CC(C)Sc2ccccc21 (centres undefined) | 0.838% | –
74 | Cn1cnc([N+](=O)[O-])c1Nc1ccccc1O | -2.08% | –
75 | O=C(NCCCO)C(=O)Nc1c2c(nn1-c1ccc(F)cc1)CSC2 | -26.7% | –

Row | Structure (SMILES) | activity change, negative = inhibition | Potency
76 | Cc1cc(C(=O)NNC(=S)Nc2ccccc2C)cs1 | 2.83% | –
77 | CN(C)c1ccc(NC(=O)CSc2nc(-c3ccco3)cc(C(F)(F)F)n2)cc1 | 5.41% | –
78 | COc1ccccc1-n1c(-c2ccc(C)cc2)cn2c3c(=O)n(C)c(=O)n(C)c3nc12 | -0.306% | –
79 | COc1ccc(N2C(=O)CC(Sc3n[nH]c(-c4ccc(C)cc4)n3)C2=O)cc1 (centres undefined) | – | 0.708 µM (active)
80 | O=[N+]([O-])c1ccc(N=Cc2c(O)ccc3ccccc23)cc1 | – | 22.4 µM (active)
81 | CCOC(=O)c1ccc(NC(=O)c2ncn(-c3ccccc3)n2)cc1 | -0.841% | –
82 | Cc1cc(C(=O)CCl)c(C)n1CC1COc2ccccc2O1 (centres undefined) | – | 10 µM (active)
83 | CCn1cc(C(=O)NCc2ccccc2)c(=O)c2cc(S(=O)(=O)N3CCCCC3)ccc21 | 1.07% | –
84 | CCCN1CCN(CCCNC(=O)Cn2nc(CC)n3c(cc4occc43)c2=O)CC1 | -11.9% | –
85 | CC(=O)c1ccc(N2CCN(C3C(=O)c4ccccc4N3C(C)=O)CC2)cc1 (centres undefined) | -15.5% | –
86 | COc1cccc(NC(=O)COC(=O)CCOc2ccccc2OC)c1 | -7.41% | –
87 | O=C(NCCS(=O)(=O)N1CCN(c2ccc(F)cc2)CC1)c1ccccc1Br | -2.24% | –
88 | Cc1ccc(C2c3[nH]c4ccccc4c3CCN2C(=O)c2cccc(C)c2)cc1 (centres undefined) | 5.12% | –
89 | CCOc1ccc(Nc2ncnc3scc(-c4ccc(OC)cc4)c23)cc1 | 11.5% | –
90 | O=C(Nc1cc(Cl)cc(Cl)c1)c1ccc2c(c1)N(Cc1cccc(Cl)c1)C(=O)c1ccccc1S2=O (centres undefined) | 2.83% | –
91 | COc1ccc(N2C(=O)CC(N3CCC(C(N)=O)CC3)C2=O)cc1 (centres undefined) | – | 14.1 µM (active)
92 | O=C1C(=O)N(CCN2CCOCC2)C(c2cccc(Cl)c2)/C1=C(/O)c1ccc2c(c1)OCO2 (centres undefined) | – | 50.1 µM (active)
93 | CCOc1cccc(/C=N/N2C(=O)CSC2=S)c1O | – | 3.55 µM (active)
94 | CCCC[C@]12Cc3cc(OC)c(OC)cc3C(O1)C1=C(CC3(CCCCC3)OC1=O)O2 | – | 11.2 µM (active)
95 | COc1ccc(CCNC(=O)C(=O)NCc2ccccc2C)cc1OC | -2.9% | –
96 | C(=N\Nc1ccc2ccccc2n1)/c1ccc2c(c1)OCO2 | 0.889% | –
97 | COC(=O)c1cc(NC(=O)CN2CCC(C(N)=O)(N3CCCCC3)CC2)cc(C(=O)OC)c1 | 3.3% | –
98 | CC(NC(=O)CCc1cn(Cc2ccccc2Cl)c2ccccc12)c1ccccc1 (centres undefined) | 9.78% | –
99 | NC(=O)CC[C@@H]1NC(=O)[C@H](CO)NC(=O)c2cc([N+](=O)[O-])cc(I)c2NCC[C@@H](C(N)=O)NC1=O | -32.7% | –
